# Measurements from article PMC5700166.
# Substitutions are numbered along the chain they refer to.
# Legend:
# Assay in all cases: protein-binding microarray (PBM); PBM: ~300 nM protein, 6 mM HEPES pH 7.8, 80 mM KCl, 0.5 mM EDTA, 0.5 mM EGTA, 6% glycerol, 35 ng/ul poly-dIdC, 1% milk, 1 h, room temperature; Ap Aiptasia and Nv Nematostella (sea anemones) / Co Capsaspora / Aq Amphimedon (sponge) / Dm Drosophila / Hu human; RHD is the Rel homology domain; high values mean tight binding
# Conditions in all cases: dsDNA, one strand shown
# [1] = biological target: T1, GST-Ap-NF-kB RHD (Exaiptasia pallida (Aiptasia), UniProt A0A913YAJ5 2-422)
# T1 sequence: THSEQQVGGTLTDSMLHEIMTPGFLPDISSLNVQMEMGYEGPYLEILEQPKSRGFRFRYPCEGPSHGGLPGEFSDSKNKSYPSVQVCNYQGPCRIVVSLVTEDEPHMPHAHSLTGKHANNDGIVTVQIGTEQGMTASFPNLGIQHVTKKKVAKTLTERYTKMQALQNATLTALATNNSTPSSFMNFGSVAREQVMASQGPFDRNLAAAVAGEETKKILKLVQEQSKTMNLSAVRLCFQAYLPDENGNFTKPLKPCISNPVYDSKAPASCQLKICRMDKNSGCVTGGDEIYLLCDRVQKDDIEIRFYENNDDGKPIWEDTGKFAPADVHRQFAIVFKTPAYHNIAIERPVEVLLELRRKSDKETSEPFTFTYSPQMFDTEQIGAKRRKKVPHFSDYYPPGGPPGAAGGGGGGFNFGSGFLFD
# [2] = biological target: T2, GST-Nv-NF-kB (Cys allele) (Nematostella vectensis, UniProt E5G601 2-411)
# T2 sequence: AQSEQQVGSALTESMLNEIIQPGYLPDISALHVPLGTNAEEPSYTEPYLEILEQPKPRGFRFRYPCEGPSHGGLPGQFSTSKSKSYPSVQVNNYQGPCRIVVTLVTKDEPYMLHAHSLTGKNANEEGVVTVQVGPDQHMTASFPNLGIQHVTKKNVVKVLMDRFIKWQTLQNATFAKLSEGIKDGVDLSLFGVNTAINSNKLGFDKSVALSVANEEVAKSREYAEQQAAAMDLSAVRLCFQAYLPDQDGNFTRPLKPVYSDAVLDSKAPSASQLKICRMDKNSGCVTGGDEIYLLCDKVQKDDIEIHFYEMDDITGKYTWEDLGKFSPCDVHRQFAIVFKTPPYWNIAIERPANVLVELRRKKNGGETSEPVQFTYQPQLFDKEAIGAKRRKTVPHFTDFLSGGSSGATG
# [3] = biological target: T3, GST-Co-NF-kB (Capsaspora owczarzaki, UniProt F1ARL5 200-546)
# T3 sequence: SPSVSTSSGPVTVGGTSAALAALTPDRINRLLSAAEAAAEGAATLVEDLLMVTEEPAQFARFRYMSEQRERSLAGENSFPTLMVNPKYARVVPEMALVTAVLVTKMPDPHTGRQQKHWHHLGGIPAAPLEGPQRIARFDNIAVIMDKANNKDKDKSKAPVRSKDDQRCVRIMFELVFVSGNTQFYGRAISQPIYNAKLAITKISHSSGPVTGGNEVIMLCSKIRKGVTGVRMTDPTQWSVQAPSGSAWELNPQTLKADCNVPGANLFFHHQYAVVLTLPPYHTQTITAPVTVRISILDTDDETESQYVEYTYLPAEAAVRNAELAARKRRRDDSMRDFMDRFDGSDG
# [4] = biological target: T4, GST-Dm-Relish (Drosophila melanogaster, UniProt Q94527 99-473)
# T4 sequence: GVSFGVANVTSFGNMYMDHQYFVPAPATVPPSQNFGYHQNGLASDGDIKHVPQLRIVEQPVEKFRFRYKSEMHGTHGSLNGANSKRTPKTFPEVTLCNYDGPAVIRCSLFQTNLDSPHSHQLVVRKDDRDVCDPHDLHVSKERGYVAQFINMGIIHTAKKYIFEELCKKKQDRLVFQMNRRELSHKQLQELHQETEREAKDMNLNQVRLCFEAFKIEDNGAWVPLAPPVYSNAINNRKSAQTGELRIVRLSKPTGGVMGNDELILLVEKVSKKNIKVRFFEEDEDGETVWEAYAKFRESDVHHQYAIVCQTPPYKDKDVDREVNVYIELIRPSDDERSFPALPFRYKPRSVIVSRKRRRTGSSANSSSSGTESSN
# [5] = biological target: T5, GST-Aq-NF-kB (Amphimedon queenslandica, UniProt A9Y5G7 2-389)
# T5 sequence: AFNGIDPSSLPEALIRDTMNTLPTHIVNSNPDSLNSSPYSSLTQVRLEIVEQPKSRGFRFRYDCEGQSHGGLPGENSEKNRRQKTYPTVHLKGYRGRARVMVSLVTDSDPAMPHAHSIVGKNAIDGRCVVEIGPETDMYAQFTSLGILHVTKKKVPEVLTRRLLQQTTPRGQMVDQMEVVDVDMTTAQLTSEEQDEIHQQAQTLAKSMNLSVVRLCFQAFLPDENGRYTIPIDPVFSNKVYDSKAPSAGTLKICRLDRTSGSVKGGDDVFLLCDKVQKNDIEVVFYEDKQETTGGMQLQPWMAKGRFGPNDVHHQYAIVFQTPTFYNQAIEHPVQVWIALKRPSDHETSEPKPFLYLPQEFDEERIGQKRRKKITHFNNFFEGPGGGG
# [6] = biological target: GST-Hu-p50 (Homo sapiens, UniProt P19838 7-356)
# Chain of GST-Hu-p50 (P19838 7-356): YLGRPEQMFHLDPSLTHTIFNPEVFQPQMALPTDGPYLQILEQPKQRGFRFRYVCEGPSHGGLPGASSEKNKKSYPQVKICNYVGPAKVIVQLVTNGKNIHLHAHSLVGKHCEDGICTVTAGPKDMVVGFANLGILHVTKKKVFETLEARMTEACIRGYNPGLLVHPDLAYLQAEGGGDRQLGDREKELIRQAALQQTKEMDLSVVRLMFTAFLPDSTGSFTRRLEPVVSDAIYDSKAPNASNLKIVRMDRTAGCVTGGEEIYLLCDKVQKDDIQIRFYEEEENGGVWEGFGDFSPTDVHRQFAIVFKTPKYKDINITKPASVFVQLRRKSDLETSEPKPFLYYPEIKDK
# [7] = biological target: T6, GST-Nv-NF-kB (Ser allele) (Nematostella vectensis, UniProt A7UNT2 2-411)
# T6 sequence: T2 sequence with Q21R, C66S, S207N, E215Q, V217A, E225K, A268E, D399E
Sequence,binding signal [1],binding signal [2],binding signal [3],binding signal [4],binding signal [5],binding signal [6],binding signal [7]
CCGATTAACATCACGCATCCCCCTGATGTTAATCGGGTCTTGATTCGCTTGACGCTGCTG,6.1 z-score,4.9 z-score,4.65 z-score,3.44 z-score,4.33 z-score,5.14 z-score,–
CCGATTAACATCAAAATTCCCTGTGATGTTAATCGGGTCTTGATTCGCTTGACGCTGCTG,4.81 z-score,6.86 z-score,4.2 z-score,5.96 z-score,6.37 z-score,5.07 z-score,–
CCGATTAACATCAAATTTACCCCTGATGTTAATCGGGTCTTGATTCGCTTGACGCTGCTG,3.29 z-score,3.57 z-score,8.25 z-score,3.85 z-score,4.53 z-score,4.09 z-score,–
CCGATTAACATCAATATCCCCCCTGATGTTAATCGGGTCTTGATTCGCTTGACGCTGCTG,7.34 z-score,5.13 z-score,8.06 z-score,5.53 z-score,5.74 z-score,5.69 z-score,–
CCGATTAACATCAGGGGATATACTGATGTTAATCGGGTCTTGATTCGCTTGACGCTGCTG,5.2 z-score,4.91 z-score,3.57 z-score,7.81 z-score,4.48 z-score,4.04 z-score,–
CCGATTAACATCACTAATCCCCCTGATGTTAATCGGGTCTTGATTCGCTTGACGCTGCTG,6.44 z-score,5.78 z-score,5.81 z-score,5.13 z-score,4.99 z-score,6.23 z-score,–
CCGATTAACATCACCAAAATTCCTGATGTTAATCGGGTCTTGATTCGCTTGACGCTGCTG,–,–,–,1.01 z-score,1.17 z-score,1.51 z-score,1.17 z-score
CCGATTAACATCAAATTTTCCGGTGATGTTAATCGGGTCTTGATTCGCTTGACGCTGCTG,–,–,–,1.54 z-score,2.04 z-score,1.95 z-score,1.67 z-score
CCGATTAACATCACTTCGGGAAATGATGTTAATCGGGTCTTGATTCGCTTGACGCTGCTG,–,2.8 z-score,2.89 z-score,–,2.16 z-score,1.48 z-score,1.97 z-score
CCGATTAACATCAGGATTTGCCCTGATGTTAATCGGGTCTTGATTCGCTTGACGCTGCTG,–,1.25 z-score,–,–,3.5 z-score,1.37 z-score,–
CCGATTAACATCAAAAAATTTTCTGATGTTAATCGGGTCTTGATTCGCTTGACGCTGCTG,–,–,–,2.72 z-score,1.49 z-score,2.15 z-score,1.98 z-score
CCGATTAACATCAAAGTGGGAAATGATGTTAATCGGGTCTTGATTCGCTTGACGCTGCTG,–,3.3 z-score,2.54 z-score,–,1.64 z-score,2.09 z-score,2.91 z-score
CCGATTAACATCAGGTTATTCCATGATGTTAATCGGGTCTTGATTCGCTTGACGCTGCTG,–,–,–,2.41 z-score,1.85 z-score,3.32 z-score,2.28 z-score
CCGATTAACATCAAGGGCTTTCCTGATGTTAATCGGGTCTTGATTCGCTTGACGCTGCTG,1.28 z-score,–,–,2.98 z-score,3.6 z-score,1.47 z-score,–
CCGATTAACATCAGGGAGTACACTGATGTTAATCGGGTCTTGATTCGCTTGACGCTGCTG,1.96 z-score,–,1.03 z-score,1.58 z-score,1.84 z-score,1.1 z-score,–
CCGATTAACATCAGGTATTTTACTGATGTTAATCGGGTCTTGATTCGCTTGACGCTGCTG,–,–,–,4.67 z-score,1.93 z-score,2 z-score,2.63 z-score
CCGATTAACATCAAAATTTGCCCTGATGTTAATCGGGTCTTGATTCGCTTGACGCTGCTG,–,–,1.18 z-score,–,1.61 z-score,1.54 z-score,1.28 z-score
CCGATTAACATCAAAAAAATTCCTGATGTTAATCGGGTCTTGATTCGCTTGACGCTGCTG,–,1.23 z-score,–,3.84 z-score,2.87 z-score,1.79 z-score,1.22 z-score
CCGATTAACATCACCCCAAACGCTGATGTTAATCGGGTCTTGATTCGCTTGACGCTGCTG,1.27 z-score,–,1.79 z-score,–,1.09 z-score,1.17 z-score,–
CCGATTAACATCAAGGAATTTTCTGATGTTAATCGGGTCTTGATTCGCTTGACGCTGCTG,–,1.08 z-score,–,1.93 z-score,2.26 z-score,1.18 z-score,–
CCGATTAACATCAAGAATTTTCCTGATGTTAATCGGGTCTTGATTCGCTTGACGCTGCTG,–,–,–,–,1.12 z-score,1.25 z-score,1.03 z-score
CCGATTAACATCAGGAAATTCCATGATGTTAATCGGGTCTTGATTCGCTTGACGCTGCTG,–,1.06 z-score,–,1.68 z-score,3.91 z-score,1.1 z-score,–
